From PubChem
Only some compounds are listed: those with a hit (about 17% of all), similar ones and a draw of the others.
HT1080 IDH1KD tx: kills HT-1080 cells with IDH1 knockdown; HT-1080 IDH1 knockdown viability, ATP luminescence, 48 h; Potency, µM (highest dose often 46.1 µM), inactives show at the top dose activity, negative = toxicity, actives largely listed as cytotoxic; 360,000 tested, 2% active;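 also: 0% = DMSO wells and -100% = cell-free medium wells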
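Viability of IDH1-knockdown HT-1080 fibrosarcoma cells was assessed by CellTiter-Glo after 48 h at 37 °C with titrated compound; concentration-effect curves were classified by fit quality and response size.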
HepG2 tox: counter-screen for TGF-b inhibitors: cytotoxicity in HepG2 cells; HepG2 CAGA-GFP viability, ATP luminescence, 18 h; Potency, µM (series often up to 46.1 µM), without a hit: at the top dose activity change, negative = cytotoxicity, most hits filed as cytotoxic; 410,000 tested, 0.76% active; AID 588856
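CellTiter-Glo luminescence gave cytotoxicity after 18 hours at 37 degrees C. The cells were HepG2 CAGA-GFP in 1% FBS DMEM, stimulated with 500 pg/mL TGF-beta after compound addition. %Activity was normalised to no-cell wells (complete cell-killing) and DMSO (no toxicity), and curves were fitted and classified.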
DT40 TDP1 CPT: growth inhibition of DT40 Tdp1-/-;hTDP1 cells with camptothecin (screen for TDP1 inhibitors); chicken DT40 Tdp1-/-;hTDP1 cells + 20 nM CPT, ATP luminescence, 48 h; Potency, µM (top dose mostly 46.2 µM), inactives show at the highest dose activity change, negative = growth inhibition, hits mostly inhibitors; 420,000 tested, 12% active; AID 686979; also: % is scaled to controls: 0 for no effect and ±100 for the full control effect; nearly all actives have a fitted effect of over 55% in size
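Chicken DT40 Tdp1-/- cells complemented with human TDP1, 400 cells/well, exposed to compounds plus 20 nM camptothecin for at least 48 h at 37 C; viability read as ATP content by CellTiter-Glo luminescence.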
HT1080-NT tox: kills 2HG-producing HT-1080-NT fibrosarcoma cells; HT-1080-NT fibrosarcoma viability, CellTiter-Glo ATP luminescence, 48 h; Potency, µM (titrated, usually from 46.1 µM), for the others: at the top dose activity, negative = less viability, usual class: cytotoxic; 360,000 tested, 1.6% active; AID 686970;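 also: NT is the 2HG producing partner of a matched IDH1 knockdown line; 0% = DMSO-treated cells and -100% = media-only wells without cells; nearly all actives have a fitted effect of over 55% in size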
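Viability by CellTiter-Glo luminescence after 48 h compound exposure at 37C of HT-1080-NT cells (750/well, RPMI, 5% FBS). % activity scaled between DMSO wells and medium-only wells, then curve-fitted and categorized by curve class.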
TGFb SMAD3 inh: TGF-b pathway inhibition. AID 588855. 410,000 tested, 1.2% active. HepG2 CAGA-GFP TGF-b/SMAD3 reporter, GFP fluorescence, 18 h; TGF-beta stimulated, 500 pg/mL final. Potency, µM (series often up to 46.1 µM), for inactives: at the highest dose activity, negative = inhibition, most hits filed as inhibitors; also: % is scaled to controls: 0 for no effect and ±100 for the full control effect; nearly all actives have a fitted effect of over 65% in size
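TGF-beta reporter screen: HEPG2 CAGA-GFP, 1% FBS, 500 pg/mL TGF-beta final, 18 h; per-cell GFP summed per well; curves fitted and categorized by class.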
DT40 TDP1 no CPT: qHTS for Inhibitors of human tyrosyl-DNA phosphodiesterase 1 (TDP1): qHTS in cells in absence of CPT | DT40 Tdp1-/- hTDP1 cells, no CPT, ATP luminescence, 48 h | Potency, µM (doses to about 46.2 µM), for the others: top-dose activity change, negative = growth inhibition, most hits filed as inhibitors | 420,000 tested, 15% active | AID 686978, 2013; also: % is scaled to controls: 0 for no effect and ±100 for the full control effect; nearly all actives have a fitted effect of over 55% in size
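Compound effects on proliferation are scored in DT40 Tdp1-/-;hTDP1 cells in the absence of CPT. ATP levels (CellTiter-Glo luminescence) are recorded after a ≥48 hr, 37 °C incubation.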
Active calls of the source: *; ? = inconclusive; / = no result given; [ ] = dose if it differs, or a comment. Calls follow the shape of the dose curve; as a rule, active = well fitted curve in the direction sought with a large enough effect; inconclusive = small, poorly fitted or top-dose-only effect, or another doubt; inactive = no such curve, though single readings can be large; an effect the other way counts as inactive or inconclusive. Potency is read from the fitted curve at half-maximal effect.

SMILES | HT1080 IDH1KD tx | HepG2 tox | DT40 TDP1 CPT | HT1080-NT tox | TGFb SMAD3 inh | DT40 TDP1 no CPT
O=C(CNc1cccc(C(F)(F)F)c1)N/N=C/c1cccc(Br)c1 | 15% | -91% | 18µM* | 22% | 0% | ?
CNc1nc(C)c([N+](=O)[O-])c(Nc2ccc(OC)cc2)n1 | -15% | 0% | ? | 3% | 33% | 23µM*
CCc1noc(C)c1C(=O)N(C)CC(=O)Nc1ccc(F)c(F)c1F | 16% | 9% | -3% | 17% | 1% | -8%
CC(=O)Oc1ccc(/C=N/NC(=S)Nc2ccccc2)cc1 | -1% | -24% | -3% | 1% | 0% | -2%
O=C(NCCCN1CCCC1=O)C1CCN(S(=O)(=O)c2cc(C(F)(F)F)ccc2Cl)CC1 | 0% | 2% | 15µM* | 6%[9.24 µM] | 8% | ?
Cc1c(C(C)(C)O)[nH]c2cc(C(F)(F)F)ccc12 | 5% | -12% | ? | 2% | -5% | 13µM*
CCN(CC)CCN1C(=O)C(=O)/C(=C(/O)c2ccc(S(=O)(=O)N3CCOCC3)cc2)C1c1ccc(C)cc1 (centres undefined) | 5% | -7% | 4% | 0% | -8% | 0%
Cc1ccccc1C(=O)Nc1cccc(OCc2cc(=O)n3c(C)csc3n2)c1 | / | 1% | -2% | / | 4% | -13%
Cc1ccc2ncc3c(-c4ccc(F)cc4)nn(CC(=O)Nc4ccccc4C)c3c2c1 | / | -29% | -14% | / | -6% | 7%
Cc1ccc(NC(=O)N2CC=C(c3c[nH]c4ccccc34)CC2)cc1Cl | / | -58% | 18µM* | / | 35% | 10µM*
COc1ccc(N(C)C(=O)c2ccc(NC(=O)CCS(=O)(=O)c3cccs3)cc2)cc1 | -1% | -1% | -5% | -19% | 11% | 6%
CCC1=C([N+](=O)[O-])C(c2ccc3c(c2)OCO3)NC(=O)N1 (centres undefined) | 2% | -4% | 5% | 2% | 5% | 17%
CCOc1ccc(CCNc2nc3c(c(=O)n(C)c(=O)n3C)n2CC)cc1OCC | 6% | -4% | 16µM* | -1% | 11% | 14µM*
CC[C@]12c3[nH]c4ccccc4c3CCN1C(=O)C(CC(=O)NCCN1CCOCC1)C[C@@H]2C(=O)N1CCN(C(=O)C2CC2)CC1 (some centres undefined) | 9% | 9% | 3% | 7% | 20% | -2%
CCCCCCCC(=O)N/N=C/c1cccnc1 | 8% | 6% | -22% | ? | 0% | -3%
CCOc1ccc(CNC(=O)c2ccc(NC(=O)N3CCSc4ncccc43)cc2)cc1OC | / | 8% | ? | / | -9% | ?
CCOc1cc(/C=N/Nc2cc(C)nc(-n3nc(C)cc3C)n2)ccc1O | 5.8µM* | -37% | 2.6µM* | 5.8µM* | ? | 2.3µM*
O=C(CSc1nc2c([nH]c3ccccc32)c(=O)n1-c1ccccc1)N1CCOCC1 | 5% | -39% | -6% | 1% | ? | -17%
O=C(CNC(=O)N1CC(=O)Nc2ccccc21)Nc1ccc(Cl)cc1Cl | 5% | -15% | -8% | 6% | -4% | -10%
COc1ccccc1NC(=O)N1CCCC1C(=O)NCc1ccc(F)cc1 (centres undefined) | 11% | 13% | -1% | 10% | -5% | 4%
O=C(N/N=C/c1sc2ccccc2c1O)c1ccccc1 | 2.6µM* | -53% | 0.92µM* | 8.2µM* | -13% | 0.65µM*
